# Measurements from PubChem BioAssay (Tox21).
# Results filed as inconclusive are left out. Values without a mark were called inactive. The source made the active and inactive calls. The call rests on the fitted dose curve.
# Assay: p53 small molecule agonists, cell-based qHTS assay with human liver microsomes: qHTS cell viability counter screen (AID 1963579); further: nearly all actives have a fitted effect of over 45% in size
# Settings: p53RE-bla HCT-116 viability, ATP luminescence, 16 h, HLM; series mostly up to 66 µM; activity change, negative = cytotoxicity: at the top concentration
# From the text: National Center for Advancing Translational Sciences [NCATS]
# Division of Preclinical Innovation [DPI]
# U.S. Environmental Protection Agency [EPA]
# National Institutes of Environmental Health Sciences [NIEHS]
# National Toxicology Program [NTP]
# U.S. Food and Drug Administration [FDA]
# p53, a tumor suppressor protein, is activated following cellular insult, including DNA damage and other cellular stresses. The activation of p53 regulates cell fate by inducing DNA repair, cell cycle arrest, apoptosis, or cellular senescence. The activation of p53, therefore, is a good indicator of DNA damage and other cellular stresses. […] The activation of the reporter gene under culture conditions can be detected by fluorescence intensity. This cell line was used to screen the Tox21 10K compound library in the condition of presence of human liver microsomes and to identify agonists that activate the p53 signaling pathway after in vitro metabolic activation (Ooka et al., Archive of Toxicology 96:1975-1987, 2022).
# Tox21 Assay Protocol Summary:
# The p53RE-bla cells were dispensed at 4,000cells/3ul/well in 1536-well black-clear bottom plates. After the assay plates were incubated at 37 C, 5% CO2 incubator for 5 hours, 23 nL of compounds dissolved in DMSO, positive controls or DMSO only was transferred to the assay plate. Following compound addition, 3 uL of human liver microsomes (XenoTech, Kansas City, KS) at final concentration of 0.5 mg/mL and 1uL of B-Nicotinamide adenine dinucleotide 2'-phosphate (NADPH) at final concentration of 0.5 mg/mL were transferred to the assay plate. The plates were incubated at 37 C for 16 hours. 1 uL of LiveBLAzer detection mixture was added to each well and the plates were incubated at room temperature in the dark for 2 h. Fluorescence intensity at 460 and 530 nm emission and 405 nm excitation were measured by an Envision plate reader. For cell viability readout that measures cytotoxicity, 4 ul/well of CellTiter-Glo reagent was added into the assay plates using a Flying Reagent Dispenser. After 30 min incubation at room temperature, the luminescence intensity in the plates was measured using a ViewLux plate reader.
# On the % scale 0 is the no-effect control and ±100 the full control effect; potency means the concentration at half of the fitted maximal effect.
Compound,"activity change, negative = cytotoxicity",Potency
CCCCN(N=O)C(=N)N[N+](=O)[O-],-20.7%,–
CC1CCCCC1NC(=O)Nc1ccccc1 (stereo not given),-1.88%,–
CC(C)(C)C(O)C(Oc1ccc(-c2ccccc2)cc1)n1cncn1 (stereo not given),-18.8%,–
CNC(=O)Oc1cc(C)c(SC)c(C)c1,1.87%,–
CCCCCCCCCCCCCN1CC(C)OC(C)C1 (stereo not given),-8.6%,–
N#Cc1c[nH]cc1-c1cccc2c1OC(F)(F)O2,17.1%,–
CN,-5.99%,–
Oc1cccc(Cl)c1Cl,4.27%,–
Clc1ccc(CO/N=C(\Cn2ccnc2)c2ccc(Cl)cc2Cl)c(Cl)c1,-4.13% [at 30.3 µM],–
CC1N=C(N)OC1c1ccccc1 (stereo not given),-3.15%,–
Clc1ccc(-c2ccc(Cl)c(Cl)c2Cl)c(Cl)c1Cl,-9.17%,–
CCC1(c2cnc[nH]2)Cc2ccccc2C1,-1.07% [at 30.3 µM],–
O=C(c1ccccc1)C(Cl)Cl,2.29%,–
CCC(C)(C)C(=O)OC1=C(c2ccc(Cl)cc2Cl)C(=O)OC12CCCCC2,2.62%,–
CN1[C@@H]2CC[C@H]1CC(O)C2 (stereo not given in full),2.88%,–
COc1cc(CCN)cc(OC)c1OC,-4.17%,–
O=[N+]([O-])c1ccc(Nc2ccccc2)cc1,–,inactive
[Cl][Sb]([Cl])[Cl],13%,–
Clc1ccc(C2(Cn3cncn3)CC(Br)CO2)c(Cl)c1 (stereo not given),-3.64%,–
CCOC(=O)C(Cl)Cc1cc(-n2nc(C)n(C(F)F)c2=O)c(F)cc1Cl (stereo not given),0.705%,–

Compound,"activity change, negative = cytotoxicity",Potency
COP(N)(=S)OC,1.63%,–
c1csc(-c2ccc(-c3cccs3)s2)c1,-3.4%,–
CC[C@H](C)[C@H]1O[C@]2(C=C[C@@H]1C)C[C@@H]1C[C@@H](C/C=C(\C)[C@@H](O[C@H]3C[C@H](OC)[C@@H](O[C@H]4C[C@H](OC)[C@@H](NC)[C@H](C)O4)[C@H](C)O3)[C@@H](C)/C=C/C=C3\CO[C@@H]4[C@H](O)C(C)=C[C@@H](C(=O)O1)[C@]34O)O2,–,28.9 µM (active)
CCCN(CCC)C(=O)Cc1c(-c2ccc(Cl)cc2)nc2ccc(Cl)cn12,-1.06% [at 30.3 µM],–
CNC(=O)Oc1cccc(C(C)C)c1,-1.68%,–
CNC(C)Cc1ccccc1OC (stereo not given),-3.28% [at 30.3 µM],–
C[C@H]1CC[C@@H]2[C@@H](C)[C@H]3[C@H](C[C@H]4[C@@H]5CC=C6CC(O[C@@H]7O[C@H](CO)[C@H](O)[C@H](O[C@@H]8O[C@H](CO)[C@@H](O)[C@H](O)[C@H]8O)[C@H]7O[C@H]7O[C@@H](C)[C@H](O)[C@@H](O)[C@H]7O)CC[C@]6(C)[C@H]5CC[C@]34C)N2C1 (stereo not given in full),3.11%,–
CC[N+]1(C)CCCC(OC(=O)C(O)(c2ccccc2)c2ccccc2)C1 (stereo not given),2.4% [at 30.3 µM],–
C[C@H]1[C@H](c2ccc(Cl)cc2)SC(=O)N1C(=O)NC1CCCCC1,-2.21%,–
FC(Cl)(Cl)C(F)(Cl)Cl,-3.54%,–
COc1ccc2c(C(=O)c3ccc(Cl)cc3)c(C)n(CC(=O)O)c2c1,-3.51% [at 30.3 µM],–
Cc1nc2ccccc2c(=O)n1-c1ccccc1Cl,11.8%,–
CCOP(=S)(OCC)Oc1ccc(S(C)=O)cc1 (stereo not given),1.2%,–
CC[C@H]1C[C@@H]2C[C@H]3c4[nH]c5ccc(OC)cc5c4CCN(C2)[C@@H]13,1.31%,–
CSC1=N[C@@](C)(c2ccccc2)C(=O)N1Nc1ccccc1,-6.82%,–
O=C(O)/C=C/C(=O)O,–,inactive
CCCC[N+]1(C)[C@@H]2CC(OC(=O)[C@H](CO)c3ccccc3)C[C@H]1[C@@H]1O[C@@H]12 (stereo not given in full),-6.06% [at 30.3 µM],–
Fc1cccc(Cl)c1CCl,1.12%,–
CCCSP(=O)(OCC)Oc1ccc(Br)cc1Cl (stereo not given),1.9% [at 30.3 µM],–
O=NN1CCN(N=O)CC1,0.439%,–
